Laboratory results from PubChem BioAssay AID1159580 (chemical genetic matrix, 2015).
Several values for one entry are separate records, joined by “and”; a condition that tells them apart may be missing. Identical values can stand only once. Out of some 5,500 compounds screened, about 2,000 (36%) were called active. Another 18% or so got no clear call; they are omitted. No stated cut-off is given here; in the data, active means normalized growth mostly below about 0.91 (no sharp cut-off); inconclusive means no clear call, values can overlap the other calls; inactive means mostly above about 0.92. Some of the results follow.

Test: chemical genetic growth profiling, strain panel (AID 1159580);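 further: tested at 20 µM; growth read once vehicle control cultures reached saturation at 30 °C; 1 = growth at the plate median or of vehicle wells; lower values mean less growth of the strain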
Settings: S. cerevisiae deletion strains, growth OD

Measured: normalized growth

O=C(O)C1CC([C@@H]2CCCCN2)CN2CCCCC12 (some centres not stated)
inactive: locus YAL021C, strain ccr4, active compounds read low 1.02 | locus YAL026C, strain drs2, active compounds read low 0.967 | locus YAL030W, strain snc1, active compounds read low 0.972 | locus YBL061C, strain skt5, active compounds read low 0.985 | locus YBR009C, strain hhf1, active compounds read low 0.924 | locus YBR021W, strain FUR4, active compounds read low 1.08 | locus YBR023C, strain chs3, active compounds read low 1.01 | locus YBR171W, strain sec66, active compounds read low 0.974 | locus YBR229C, strain ROT2, active compounds read low 1.01 | locus YBR231C, strain swc5, active compounds read low 0.981 | locus YBR279W, strain paf1, active compounds read low 0.995 | locus YCL011C, strain gbp2, active compounds read low 0.953 | locus YCL016C, strain dcc1, active compounds read low 0.989 | locus YCL029C, strain bik1, active compounds read low 0.969 | locus YCL061C, strain MRC1, active compounds read low 0.983 | locus YCL069W, strain vba3, active compounds read low 0.969 | locus YCR088W, strain abp1, active compounds read low 0.987 | locus YDL005C, strain med2, active compounds read low 0.972 | locus YDL035C, strain GPR1, active compounds read low 1.01 | locus YDL040C, strain nat1, active compounds read low 0.981 | locus YDL074C, strain BRE1, active compounds read low 1.04 | locus YDL101C, strain DUN1, active compounds read low 1.03 | locus YDL134C, strain PPH21, active compounds read low 1.1 | locus YDL185W, strain tfp1, active compounds read low 0.968 | locus YDL192W, strain arf1, active compounds read low 0.967 | locus YDR001C, strain nth1, active compounds read low 0.97 | locus YDR069C, strain doa4, active compounds read low 0.97 | locus YDR101C, strain arx1, active compounds read low 0.984 | locus YDR137W, strain rgp1, active compounds read low 0.978 | locus YDR159W, strain sac3, active compounds read low 0.958 | locus YDR162C, strain NBP2, active compounds read low 1.08 | locus YDR195W, strain ref2 0.924 | locus YDR297W, strain sur2, active compounds read low 0.984 | locus YDR318W, strain mcm21, active compounds read low 0.98 | locus YDR334W, strain swr1, active compounds read low 0.963 | locus YDR335W, strain msn5, active compounds read low 0.983 | locus YDR388W, active compounds read low 0.986 | locus YDR392W, strain spt3, active compounds read low 0.902 | locus YDR502C, strain sam2, active compounds read low 0.993 | locus YEL003W, strain gim4, active compounds read low 0.98 | locus YEL037C, strain rad23, active compounds read low 0.987 | locus YEL061C, strain CIN8 (second series), active compounds read low 0.97 | locus YEL061C, strain CIN8, active compounds read low 1.01 | locus YER015W, strain faa2, active compounds read low 0.997 | locus YER016W, strain bim1, active compounds read low 0.993 | locus YER110C, active compounds read low 0.992 | locus YER111C, strain swi4, active compounds read low 0.965 | locus YER155C, strain BEM2 (second series), active compounds read low 0.968 | locus YER155C, strain BEM2, active compounds read low 1.01 | locus YER167W, strain BCK2, active compounds read low 1.02 | locus YFR010W, strain ubp6, active compounds read low 0.969 | locus YGL078C, strain dbp3, active compounds read low 0.993 | locus YGL086W, strain mad1, active compounds read low 1.03 | locus YGL167C, strain pmr1, active compounds read low 0.957 | locus YGL173C, strain kem1, active compounds read low 0.979 | locus YGL227W, strain vid30, active compounds read low 0.959 | locus YGL240W, strain doc1, active compounds read low 0.959 | locus YGL248W, strain PDE1, active compounds read low 1.04 | locus YGL253W, strain hxk2, active compounds read low 0.999 | locus YGR078C, strain PAC10, active compounds read low 1.06 | locus YGR135W, strain pre9, active compounds read low 0.979 | locus YGR229C, strain SMI1, active compounds read low 1.08 | locus YGR252W, strain gcn5, active compounds read low 1.05 | locus YHR013C, strain ard1, active compounds read low 0.93 | locus YHR027C, strain rpn1, active compounds read low 0.971 | locus YHR030C, strain SLT2, active compounds read low 0.997 and 0.989 | locus YHR079C, strain IRE1 (second series), active compounds read low 0.998 | locus YHR079C, strain IRE1, active compounds read low 0.998 | locus YHR094C, strain hxt1, active compounds read low 0.978 | locus YHR129C, strain ARP1, active compounds read low 1.01 | locus YHR142W, strain chs7, active compounds read low 1.01 | locus YHR200W, strain rpn10, active compounds read low 0.968 | locus YIL066C, strain RNR3, active compounds read low 1.05 | locus YIL073C, strain SPO22, active compounds read low 0.984 | locus YIL125W, strain kgd1, active compounds read low 0.993 | locus YIR030C, strain dcg1, active compounds read low 0.985 | locus YJL092W, strain hpr5, active compounds read low 0.976 | locus YJL095W, strain BCK1 (second series), active compounds read low 1 | locus YJL095W, strain BCK1, active compounds read low 1.08 and 1.04 | locus YJL115W, strain asf1, active compounds read low 0.978 | locus YJL129C, strain trk1, active compounds read low 0.973 | locus YJL134W, strain LCB3, active compounds read low 1 | locus YJL154C, strain vps35, active compounds read low 0.986 | locus YJL164C, strain tpk1, active compounds read low 0.997 | locus YJL166W, strain qcr8, active compounds read low 0.995 | locus YJL168C, strain set2, active compounds read low 0.986 | locus YJL187C, strain SWE1 (second series), active compounds read low 1.04 | locus YJL187C, strain SWE1, active compounds read low 0.976 | locus YJR043C, strain POL32, active compounds read low 1.04 | locus YJR066W, strain TOR1, active compounds read low 0.941 | locus YJR075W, strain HOC1, active compounds read low 1.03 | locus YKL009W, strain mrt4, active compounds read low 0.968 | locus YKL068W, active compounds read low 0.99 | locus YKL085W, strain MDH1 (second series), active compounds read low 1.01 | locus YKL085W, strain MDH1, active compounds read low 1.01 | locus YKL160W, strain elf1, active compounds read low 1.01 | locus YKR001C, strain vps1, active compounds read low 1.02 | locus YKR026C, strain gcn3, active compounds read low 0.973 | locus YKR091W, strain srl3, active compounds read low 0.956 | locus YLL001W, strain dnm1, active compounds read low 1.01 | locus YLL026W, active compounds read low 0.999 | locus YLL041C, strain sdh2, active compounds read low 0.997 | locus YLR027C, strain aat2, active compounds read low 0.972 | locus YLR039C, strain RIC1, active compounds read low 1.01 | locus YLR058C, strain SHM2, active compounds read low 1.02 | locus YLR102C, strain apc9, active compounds read low 0.998 | locus YLR113W, strain HOG1, active compounds read low 1.02 | locus YLR221C, strain rsa3, active compounds read low 0.993 | locus YLR258W, strain gsy2, active compounds read low 0.982 | locus YLR262C, strain YPT6 (second series), active compounds read low 0.978 | locus YLR262C, strain YPT6, active compounds read low 1.04 | locus YLR268W, strain sec22, active compounds read low 1.02 | locus YLR320W, strain mms22, active compounds read low 0.984 | locus YLR330W, strain CHS5, active compounds read low 1 | locus YLR342W, strain FKS1 (second series), active compounds read low 1.07 | locus YLR342W, strain FKS1, active compounds read low 0.958 | locus YLR357W, strain rsc2, active compounds read low 0.963 | locus YLR370C, strain arc18, active compounds read low 0.957 | locus YLR371W, strain rom2, active compounds read low 0.945 | locus YLR384C, strain iki3, active compounds read low 0.988 | locus YLR418C, strain cdc73, active compounds read low 1.01 | locus YML016C, strain PPZ1, active compounds read low 1.02 | locus YML032C, strain rad52, active compounds read low 0.986 | locus YML120C, strain ndi1, active compounds read low 0.991 | locus YML124C, strain tub3, active compounds read low 0.978 | locus YMR058W, strain fet3, active compounds read low 0.968 | locus YMR078C, strain ctf18, active compounds read low 0.963 | locus YMR125W, strain sto1, active compounds read low 0.917 | locus YMR129W, active compounds read low 0.96 | locus YMR205C, strain PFK2, active compounds read low 0.931 | locus YMR223W, strain ubp8, active compounds read low 0.981 | locus YMR231W, strain pep5, active compounds read low 0.967 | locus YMR307W, strain GAS1, active compounds read low 1.13 | locus YNL067W, strain RPL9B, active compounds read low 1.05 | locus YNL071W, strain lat1, active compounds read low 0.987 | locus YNL153C, strain GIM3, active compounds read low 1.07 | locus YNL183C, strain NPR1, active compounds read low 0.97 | locus YNL209W, strain ssb2, active compounds read low 0.965 | locus YNL233W, strain BNI4, active compounds read low 1.06 | locus YNL248C, strain rpa49, active compounds read low 1.01 | locus YNL250W, strain rad50, active compounds read low 0.983 | locus YNL271C, strain bni1, active compounds read low 0.968 | locus YNL298W, strain CLA4, active compounds read low 0.972 | locus YNL307C, strain MCK1, active compounds read low 0.999 | locus YNL322C, strain KRE1 (second series), active compounds read low 0.971 | locus YNL322C, strain KRE1, active compounds read low 1.01 | locus YNR049C, strain mso1, active compounds read low 0.978 | locus YNR052C, strain pop2, active compounds read low 0.975 | locus YOL006C, strain TOP1, active compounds read low 1.08 | locus YOL012C, strain htz1 0.943 | locus YOL147C, strain pex11, active compounds read low 0.995 | locus YOR001W, strain rrp6, active compounds read low 1.03 | locus YOR061W, strain CKA2, active compounds read low 1.01 | locus YOR069W, strain VPS5, active compounds read low 1 | locus YOR070C, strain gyp1, active compounds read low 0.999 | locus YOR080W, strain dia2, active compounds read low 0.973 | locus YOR083W, strain WHI5, active compounds read low 1.02 | locus YOR106W, strain vam3, active compounds read low 1 | locus YOR136W, strain idh2, active compounds read low 1.01 | locus YOR144C, strain elg1, active compounds read low 0.996 | locus YOR184W, strain ser1, active compounds read low 1.01 | locus YOR231W, strain MKK1, active compounds read low 0.98 | locus YOR265W, strain rbl2, active compounds read low 0.946 | locus YOR270C, strain vph1, active compounds read low 0.989 | locus YOR290C, strain snf2, active compounds read low 0.917 | locus YOR316C, strain cot1, active compounds read low 0.971 | locus YPL051W, strain arl3, active compounds read low 1.01 | locus YPL055C, strain LGE1, active compounds read low 1.06 | locus YPL078C, strain atp4, active compounds read low 0.988 | locus YPL106C, strain sse1, active compounds read low 0.959 | locus YPL240C, strain hsp82, active compounds read low 0.977 | locus YPL256C, strain CLN2, active compounds read low 1.01 | locus YPR119W, strain clb2, active compounds read low 0.987 | locus YPR141C, strain kar3, active compounds read low 0.983 | locus YPR163C, strain tif3, active compounds read low 0.989 | locus YPR167C, strain met16, active compounds read low 0.975 | strain wtn01, active compounds read low 0.989
